How the values were obtained:
Assay in all cases: log2 ratio of Biotin-Ahx-Ub-VS probe labelling (fragment/DMSO); higher = less target engagement (more negative = stronger competition), active = hit call of the paper (q ≤ 0.05, log2 ratio ≤ -1)
Conditions in all cases: compound concentration: 200 uM; treatment time: 3 h
USP19 = biological target: T1, USP19 (UniProt O94966)
T1 sequence (whole entry): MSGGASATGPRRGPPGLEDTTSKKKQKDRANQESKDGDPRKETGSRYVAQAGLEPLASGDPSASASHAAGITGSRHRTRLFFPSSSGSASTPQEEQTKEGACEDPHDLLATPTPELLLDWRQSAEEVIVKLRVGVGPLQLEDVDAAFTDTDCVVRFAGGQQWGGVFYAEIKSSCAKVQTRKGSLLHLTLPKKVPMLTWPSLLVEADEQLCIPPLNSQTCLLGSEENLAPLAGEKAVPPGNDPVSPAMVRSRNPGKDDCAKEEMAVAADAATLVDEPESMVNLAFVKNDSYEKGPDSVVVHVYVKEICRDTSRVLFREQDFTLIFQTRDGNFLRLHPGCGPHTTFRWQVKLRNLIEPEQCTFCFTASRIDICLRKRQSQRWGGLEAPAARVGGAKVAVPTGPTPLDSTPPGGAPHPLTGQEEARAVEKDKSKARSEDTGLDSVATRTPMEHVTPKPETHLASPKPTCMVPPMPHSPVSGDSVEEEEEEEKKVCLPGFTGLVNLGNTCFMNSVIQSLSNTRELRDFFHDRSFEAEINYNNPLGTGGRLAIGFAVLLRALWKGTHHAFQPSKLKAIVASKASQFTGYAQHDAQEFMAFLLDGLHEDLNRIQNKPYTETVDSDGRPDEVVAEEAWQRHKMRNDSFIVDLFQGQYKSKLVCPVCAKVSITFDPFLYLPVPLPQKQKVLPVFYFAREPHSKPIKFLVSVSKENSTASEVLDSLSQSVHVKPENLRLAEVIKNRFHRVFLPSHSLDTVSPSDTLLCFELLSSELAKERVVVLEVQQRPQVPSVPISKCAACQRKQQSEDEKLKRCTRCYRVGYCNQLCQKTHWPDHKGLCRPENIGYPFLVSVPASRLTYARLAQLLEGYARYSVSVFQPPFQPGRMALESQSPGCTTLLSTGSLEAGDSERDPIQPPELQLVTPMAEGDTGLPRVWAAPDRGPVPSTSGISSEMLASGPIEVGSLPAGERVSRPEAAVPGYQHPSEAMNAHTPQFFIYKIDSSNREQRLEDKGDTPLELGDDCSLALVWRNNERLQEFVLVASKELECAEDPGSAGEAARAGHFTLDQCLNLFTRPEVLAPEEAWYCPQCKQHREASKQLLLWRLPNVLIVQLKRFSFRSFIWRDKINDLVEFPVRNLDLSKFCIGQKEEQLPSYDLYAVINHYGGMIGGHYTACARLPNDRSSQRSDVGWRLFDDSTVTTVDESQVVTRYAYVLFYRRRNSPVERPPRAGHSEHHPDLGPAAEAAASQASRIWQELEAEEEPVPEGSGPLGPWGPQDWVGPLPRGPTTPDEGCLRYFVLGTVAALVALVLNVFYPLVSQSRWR
In short: (§1)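 Using Biotin-Ahx-Ub-VS at 0.5 µM final for 1 h, DUBs were labelled in HEK293T lysate (495 µg per sample) that had first been treated in triplicate with fragment at 200 µM or vehicle for 3 h. NeutrAvidin enrichment, LysC and trypsin digestion and diaPASEF LC-MS/MS followed. Spectronaut label-free quantities were global-median-normalised. Values are average log2 fragment/vehicle ratios by unpaired t-test, using proteins with ≥2 unique peptides.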

USP22 = biological target: T2, USP22 (UniProt Q9UPT9)
T2 sequence (whole entry): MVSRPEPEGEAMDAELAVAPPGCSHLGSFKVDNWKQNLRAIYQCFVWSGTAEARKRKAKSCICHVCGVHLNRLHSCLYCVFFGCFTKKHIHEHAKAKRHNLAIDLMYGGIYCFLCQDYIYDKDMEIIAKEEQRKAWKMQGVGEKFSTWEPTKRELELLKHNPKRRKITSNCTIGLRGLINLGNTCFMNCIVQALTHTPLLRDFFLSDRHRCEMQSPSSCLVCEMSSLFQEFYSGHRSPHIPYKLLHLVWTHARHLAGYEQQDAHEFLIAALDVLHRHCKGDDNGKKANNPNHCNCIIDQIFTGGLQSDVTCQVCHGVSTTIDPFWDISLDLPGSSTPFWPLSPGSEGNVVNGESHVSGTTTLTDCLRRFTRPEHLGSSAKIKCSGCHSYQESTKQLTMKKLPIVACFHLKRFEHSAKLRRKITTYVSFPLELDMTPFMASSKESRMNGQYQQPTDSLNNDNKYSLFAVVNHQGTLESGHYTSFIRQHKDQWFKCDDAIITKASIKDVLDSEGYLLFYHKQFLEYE
In short: as §1

USP24 = USP24 (UniProt Q9UPU5)
Sequence of USP24 (Q9UPU5 whole entry): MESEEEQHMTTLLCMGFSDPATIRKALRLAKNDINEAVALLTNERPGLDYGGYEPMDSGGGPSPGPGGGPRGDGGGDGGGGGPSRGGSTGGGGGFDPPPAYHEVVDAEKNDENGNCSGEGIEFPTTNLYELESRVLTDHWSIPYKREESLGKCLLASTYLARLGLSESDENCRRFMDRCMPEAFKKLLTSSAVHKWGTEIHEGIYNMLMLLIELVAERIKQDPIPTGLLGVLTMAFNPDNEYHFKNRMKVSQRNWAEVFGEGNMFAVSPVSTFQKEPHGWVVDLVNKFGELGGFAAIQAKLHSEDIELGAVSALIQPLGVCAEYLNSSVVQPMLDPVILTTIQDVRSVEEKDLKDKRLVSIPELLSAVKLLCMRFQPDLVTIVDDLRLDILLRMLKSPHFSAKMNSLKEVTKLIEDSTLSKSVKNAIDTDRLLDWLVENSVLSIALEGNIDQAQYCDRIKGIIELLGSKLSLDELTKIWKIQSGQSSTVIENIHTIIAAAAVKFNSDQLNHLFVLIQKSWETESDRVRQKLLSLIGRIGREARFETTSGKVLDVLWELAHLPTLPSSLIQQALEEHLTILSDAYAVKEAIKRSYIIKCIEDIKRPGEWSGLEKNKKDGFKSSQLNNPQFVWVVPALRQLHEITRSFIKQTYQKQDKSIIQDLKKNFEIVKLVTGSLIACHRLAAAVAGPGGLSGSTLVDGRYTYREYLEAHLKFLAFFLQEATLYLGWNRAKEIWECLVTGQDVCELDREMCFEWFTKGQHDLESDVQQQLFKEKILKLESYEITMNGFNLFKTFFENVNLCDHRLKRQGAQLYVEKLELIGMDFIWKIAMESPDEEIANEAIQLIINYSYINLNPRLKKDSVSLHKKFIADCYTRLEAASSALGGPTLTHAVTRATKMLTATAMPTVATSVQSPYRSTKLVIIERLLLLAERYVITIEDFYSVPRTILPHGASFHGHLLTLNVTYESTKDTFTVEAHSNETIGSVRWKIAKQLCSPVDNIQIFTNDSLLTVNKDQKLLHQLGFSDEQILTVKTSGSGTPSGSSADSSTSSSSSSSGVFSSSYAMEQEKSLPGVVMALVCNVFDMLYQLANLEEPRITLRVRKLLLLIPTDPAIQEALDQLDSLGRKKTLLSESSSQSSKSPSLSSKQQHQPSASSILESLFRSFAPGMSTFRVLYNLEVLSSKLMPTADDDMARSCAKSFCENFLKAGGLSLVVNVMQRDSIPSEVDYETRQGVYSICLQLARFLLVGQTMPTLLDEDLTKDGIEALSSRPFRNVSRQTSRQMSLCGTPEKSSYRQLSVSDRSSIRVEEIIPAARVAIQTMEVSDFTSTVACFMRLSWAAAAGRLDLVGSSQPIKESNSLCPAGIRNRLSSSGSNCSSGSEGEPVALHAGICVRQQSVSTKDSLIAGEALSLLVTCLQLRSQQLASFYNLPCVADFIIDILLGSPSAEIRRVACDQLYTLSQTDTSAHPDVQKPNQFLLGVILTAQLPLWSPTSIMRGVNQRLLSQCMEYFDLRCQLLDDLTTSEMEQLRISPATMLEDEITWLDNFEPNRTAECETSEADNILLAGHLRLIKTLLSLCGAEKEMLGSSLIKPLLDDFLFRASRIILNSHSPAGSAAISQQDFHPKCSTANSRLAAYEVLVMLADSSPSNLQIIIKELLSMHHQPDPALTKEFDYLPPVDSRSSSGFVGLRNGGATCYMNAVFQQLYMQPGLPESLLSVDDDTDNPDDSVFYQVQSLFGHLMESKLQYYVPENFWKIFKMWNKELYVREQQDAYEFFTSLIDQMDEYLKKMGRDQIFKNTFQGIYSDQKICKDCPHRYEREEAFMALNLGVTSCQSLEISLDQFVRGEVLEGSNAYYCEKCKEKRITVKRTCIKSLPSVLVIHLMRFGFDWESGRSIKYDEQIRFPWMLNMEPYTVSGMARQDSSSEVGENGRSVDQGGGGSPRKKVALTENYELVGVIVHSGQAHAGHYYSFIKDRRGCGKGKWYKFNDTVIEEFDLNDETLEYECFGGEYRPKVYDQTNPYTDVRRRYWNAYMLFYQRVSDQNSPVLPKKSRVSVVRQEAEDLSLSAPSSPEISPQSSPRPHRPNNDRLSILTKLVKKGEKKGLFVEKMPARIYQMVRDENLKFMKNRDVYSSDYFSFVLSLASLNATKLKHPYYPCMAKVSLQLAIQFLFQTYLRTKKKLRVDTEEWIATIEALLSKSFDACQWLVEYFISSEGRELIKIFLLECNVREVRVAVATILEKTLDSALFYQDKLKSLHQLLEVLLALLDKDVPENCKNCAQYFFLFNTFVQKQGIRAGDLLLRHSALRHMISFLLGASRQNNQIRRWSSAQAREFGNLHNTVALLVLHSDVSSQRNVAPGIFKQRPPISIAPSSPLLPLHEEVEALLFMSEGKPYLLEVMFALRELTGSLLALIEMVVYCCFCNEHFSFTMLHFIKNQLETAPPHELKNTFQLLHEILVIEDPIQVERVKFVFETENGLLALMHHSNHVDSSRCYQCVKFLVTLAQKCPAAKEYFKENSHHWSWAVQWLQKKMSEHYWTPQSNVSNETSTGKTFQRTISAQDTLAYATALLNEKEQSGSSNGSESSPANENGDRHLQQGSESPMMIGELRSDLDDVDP
In short: as §1

USP25 = biological target: T3, USP25 (UniProt Q9UHP3)
T3 sequence (whole entry): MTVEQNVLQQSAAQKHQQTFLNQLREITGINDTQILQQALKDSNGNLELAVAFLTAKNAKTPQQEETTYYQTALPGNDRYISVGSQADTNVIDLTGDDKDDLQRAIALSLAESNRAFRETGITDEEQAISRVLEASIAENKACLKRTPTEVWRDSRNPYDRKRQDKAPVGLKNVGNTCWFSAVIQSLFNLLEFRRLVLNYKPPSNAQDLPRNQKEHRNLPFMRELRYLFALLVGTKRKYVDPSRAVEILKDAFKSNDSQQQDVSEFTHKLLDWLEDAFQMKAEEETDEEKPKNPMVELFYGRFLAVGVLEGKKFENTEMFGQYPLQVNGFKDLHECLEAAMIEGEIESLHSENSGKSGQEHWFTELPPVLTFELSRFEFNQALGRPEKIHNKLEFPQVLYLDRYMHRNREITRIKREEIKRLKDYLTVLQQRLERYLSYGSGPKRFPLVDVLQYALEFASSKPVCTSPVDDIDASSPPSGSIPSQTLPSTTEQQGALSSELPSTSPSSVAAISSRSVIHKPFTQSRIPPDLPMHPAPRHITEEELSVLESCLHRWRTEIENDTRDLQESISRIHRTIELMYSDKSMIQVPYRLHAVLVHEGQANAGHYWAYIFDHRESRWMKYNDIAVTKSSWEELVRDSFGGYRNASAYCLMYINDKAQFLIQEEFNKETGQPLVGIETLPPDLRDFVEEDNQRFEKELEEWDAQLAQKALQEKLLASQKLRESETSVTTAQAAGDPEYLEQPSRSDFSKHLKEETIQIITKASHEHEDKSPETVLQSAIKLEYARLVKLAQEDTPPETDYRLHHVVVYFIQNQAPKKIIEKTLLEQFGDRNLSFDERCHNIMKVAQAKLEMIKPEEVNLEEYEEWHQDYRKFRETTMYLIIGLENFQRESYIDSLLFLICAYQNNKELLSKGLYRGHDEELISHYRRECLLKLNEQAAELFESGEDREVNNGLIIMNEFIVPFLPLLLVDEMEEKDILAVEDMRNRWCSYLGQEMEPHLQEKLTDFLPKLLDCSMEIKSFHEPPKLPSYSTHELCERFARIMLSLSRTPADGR
In short: as §1

USP28 = biological target: T4, USP28 (UniProt Q96RU2)
T4 sequence (whole entry): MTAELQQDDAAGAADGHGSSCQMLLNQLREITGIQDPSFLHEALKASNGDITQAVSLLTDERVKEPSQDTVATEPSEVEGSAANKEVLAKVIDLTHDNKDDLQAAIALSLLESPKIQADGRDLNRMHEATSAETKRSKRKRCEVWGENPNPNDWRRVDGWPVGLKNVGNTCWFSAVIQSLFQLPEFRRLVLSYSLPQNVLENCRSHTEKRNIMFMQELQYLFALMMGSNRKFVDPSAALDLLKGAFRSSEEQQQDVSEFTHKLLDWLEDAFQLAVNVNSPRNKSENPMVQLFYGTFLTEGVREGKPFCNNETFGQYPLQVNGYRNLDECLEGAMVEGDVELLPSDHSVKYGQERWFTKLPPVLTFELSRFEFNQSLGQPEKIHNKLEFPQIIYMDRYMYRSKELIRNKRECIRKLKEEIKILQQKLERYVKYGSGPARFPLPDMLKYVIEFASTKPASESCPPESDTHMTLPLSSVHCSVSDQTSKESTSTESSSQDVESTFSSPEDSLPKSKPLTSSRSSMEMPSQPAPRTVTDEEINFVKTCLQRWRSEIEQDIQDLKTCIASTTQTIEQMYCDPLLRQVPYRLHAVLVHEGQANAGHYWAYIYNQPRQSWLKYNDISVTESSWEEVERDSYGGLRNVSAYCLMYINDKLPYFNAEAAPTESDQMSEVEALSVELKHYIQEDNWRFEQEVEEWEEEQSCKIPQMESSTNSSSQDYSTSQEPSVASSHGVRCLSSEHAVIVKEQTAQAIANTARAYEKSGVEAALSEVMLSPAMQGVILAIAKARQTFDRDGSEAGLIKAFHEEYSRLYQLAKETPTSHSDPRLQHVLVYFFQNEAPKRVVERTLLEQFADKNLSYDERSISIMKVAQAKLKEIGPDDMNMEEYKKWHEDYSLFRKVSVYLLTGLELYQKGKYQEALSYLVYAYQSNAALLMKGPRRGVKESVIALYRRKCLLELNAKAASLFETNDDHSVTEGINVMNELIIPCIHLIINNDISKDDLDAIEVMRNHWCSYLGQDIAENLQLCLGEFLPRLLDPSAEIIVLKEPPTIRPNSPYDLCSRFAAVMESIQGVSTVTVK
In short: as §1

Measured: log2 ratio of Biotin-Ahx-Ub-VS probe labelling

Cc1cc(Cl)ccc1NC(=O)CCl
inactive: USP19 -0.055 | USP22 -0.467 | USP24 -0.224 | USP25 -0.208 | USP28 -0.682
